# In PubChem BioAssay (NCI):
# The panel holds about 79,000 compounds, 15% with a hit somewhere; the sample as a whole holds those more often. Calls of active or inactive are those of the source. No stated cut-off is given here; in the data, active means growth inhibition above about 70%; inactive means the rest.
# Assays:
# [1] = NCI Yeast Anticancer Drug Screen. Data for the rad52 strain (AID 147);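 further: 0% = growth of vehicle-treated control cultures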; conditions: S. cerevisiae rad52 mutant growth inhibition, active compounds read high
# Method in brief: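 Compounds are applied to a genetically defined yeast strain lacking normal DNA damage repair, and inhibition of growth is expressed relative to cultures given vehicle only.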
# [2] = NCI Yeast Anticancer Drug Screen. Data for the rad50EPP+ strain (AID 151);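 further: 0% = growth of vehicle-treated control cultures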; conditions: S. cerevisiae rad50 mutant strain, active compounds read high
# Method in brief: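 Compounds were applied to the rad50EPP+ yeast strain, which bears a defined DNA repair alteration, and growth inhibition was determined relative to vehicle-treated cultures.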
# [3] = NCI Yeast Anticancer Drug Screen. Data for the mgt1 strain (AID 153); conditions: S. cerevisiae mgt1 mutant growth inhibition, active compounds read high
# Method in brief: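 Strain: mgt1 yeast, one of a set carrying defined DNA damage repair or cell cycle control alterations. Compound-treated growth compared with vehicle.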
# [4] = NCI Yeast Anticancer Drug Screen. Data for the rad50 strain (AID 155);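 further: 0% = growth of vehicle-only cultures of the same strain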; conditions: S. cerevisiae rad50 strain growth inhibition, active compounds read high
# Method in brief: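 Compounds were tested on a yeast strain with an engineered DNA damage repair alteration; the reported value is growth inhibition normalised to vehicle treatment.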
# [5] = NCI Yeast Anticancer Drug Screen. Data for the mec2-1 strain (AID 157); conditions: S. cerevisiae mec2-1 strain, active compounds read high
# Method in brief: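 Strain: mec2-1 (DNA repair/cell cycle alteration). Compound exposure, then growth measured; inhibition expressed relative to vehicle.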
# [6] = NCI Yeast Anticancer Drug Screen. Data for the rad14 strain (AID 159);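 further: 0% = growth of vehicle-treated control cultures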; conditions: S. cerevisiae rad14 strain growth inhibition, active compounds read high
# Method in brief: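 Compound-treated yeast with a defined DNA-repair lesion; growth inhibition normalised to vehicle-treated cultures.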
# [7] = NCI Yeast Anticancer Drug Screen. Data for the sgs1 mgt1 strain (AID 161);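 further: 0% = growth of cultures given vehicle only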; conditions: S. cerevisiae sgs1 mgt1 strain, active compounds read high
# Method in brief: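 Mutant yeast exposed to compound; growth scored against vehicle-only wells.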
# [8] = NCI Yeast Anticancer Drug Screen. Data for the CLN2oe strain (AID 163);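 further: 0% = growth of vehicle-only control cultures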; conditions: S. cerevisiae CLN2oe strain, active compounds read high
# Method in brief: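 Growth of a genetically modified yeast strain is measured after compound exposure and compared with cultures given vehicle alone.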
# [9] = NCI Yeast Anticancer Drug Screen. Data for the cln2 rad14 strain (AID 165);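 further: 0% = growth equal to vehicle treated cultures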; conditions: S. cerevisiae cln2 rad14 strain, active compounds read high
# Method in brief: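 Compounds are applied to the cln2 rad14 yeast strain, and growth is then compared with that of vehicle-treated cultures to give inhibition.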
# [10] = NCI Yeast Anticancer Drug Screen. Data for the bub3 strain (AID 167); conditions: S. cerevisiae bub3 mutant strain, active compounds read high
# Method in brief: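 Growth of a checkpoint-deficient yeast mutant is measured after compound exposure. Values represent inhibition relative to vehicle.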
# [11] = NCI Yeast Anticancer Drug Screen. Data for the mlh1 strain (AID 171);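 further: 0% = growth of vehicle-treated control cultures of the same strain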; conditions: S. cerevisiae mlh1 strain growth inhibition, active compounds read high
# Method in brief: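 Growth of the mutant yeast strain after compound exposure, expressed as inhibition relative to vehicle-only controls.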
# [12] = NCI Yeast Anticancer Drug Screen. Data for the sgs1 strain (AID 173);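 further: 0% = growth of vehicle-only control cultures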; conditions: S. cerevisiae sgs1 mutant, active compounds read high
# Method in brief: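 Growth of a yeast strain bearing a defined genetic alteration is measured after compound treatment. Inhibition is expressed relative to vehicle-only controls.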
# [13] = NCI Yeast Anticancer Drug Screen. Data for the mlh1 rad18 strain (AID 175); conditions: S. cerevisiae mlh1 rad18 strain growth inhibition, active compounds read high
# Method in brief: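 Read-out is yeast growth inhibition, calculated against vehicle-only controls. The compound was applied to a strain engineered with DNA damage repair alterations.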
# [14] = NCI Yeast Anticancer Drug Screen. Data for the rad18 strain (AID 177); conditions: S. cerevisiae rad18 mutant growth inhibition, active compounds read high
# Method in brief: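 Growth of the mutant yeast strain after compound exposure, normalised to vehicle-only cultures.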
# [15] = NCI Yeast Anticancer Drug Screen. Data for the wt2 strain (AID 169);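 further: 0% = growth of vehicle-treated yeast cultures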; conditions: S. cerevisiae wt2 strain growth inhibition, active compounds read high
# Method in brief: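 This strain belongs to a panel of yeast strains with defined genetic alterations in DNA damage repair or cell cycle control. Compounds are applied, and growth inhibition is measured against vehicle-treated cultures.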
# [16] = at 5.0 µM (retest, dose inferred, filed as 0.5)
# [17] = at 50.0 µM (retest, dose inferred, filed as 5.0)
compound,measurement,setting,value
C[CH2][Sn]([CH2]C)([O]C(=O)C(N)Cc1ccccc1)[O]C(=O)C(N)Cc1ccccc1 (stereo unspecified),growth inhibition,[1]; at 1.2 µM,1% (inactive)
same,growth inhibition,[1]; at 3.7 µM,-4% (inactive)
same,growth inhibition,[1]; at 11.0 µM,2% (inactive)
same,growth inhibition,[1]; at 33.0 µM,14% (inactive)
same,growth inhibition,[1]; at 100.0 µM,52% (inactive)
same,growth inhibition,[2]; at 1.2 µM,-13% (inactive)
same,growth inhibition,[2]; at 3.7 µM,-13% (inactive)
same,growth inhibition,[2]; at 11.0 µM,9% (inactive)
same,growth inhibition,[2]; at 33.0 µM,-28% (inactive)
same,growth inhibition,[2]; at 100.0 µM,-11% (inactive)
same,growth inhibition,[3]; at 1.2 µM,6% (inactive)
same,growth inhibition,[3]; at 3.7 µM,-2% (inactive)
same,growth inhibition,[3]; at 11.0 µM,1% (inactive)
same,growth inhibition,[3]; at 33.0 µM,23% (inactive)
same,growth inhibition,[3]; at 100.0 µM,56% (inactive)
same,growth inhibition,[4]; at 1.2 µM,10% (inactive)
same,growth inhibition,[4]; at 3.7 µM,3% (inactive)
same,growth inhibition,[4]; [16],19% (inactive)
same,growth inhibition,[4]; at 11.0 µM,14% (inactive)
same,growth inhibition,[4]; at 33.0 µM,15% (inactive)
same,growth inhibition,[4]; [17],20% (inactive)
same,growth inhibition,[4]; at 50.0 µM,55.8% (inactive)
same,growth inhibition,[4]; at 100.0 µM,54% (inactive)
same,growth inhibition,[5]; at 1.2 µM,3% (inactive)
same,growth inhibition,[5]; at 3.7 µM,3% (inactive)
same,growth inhibition,[5]; [16],19% (inactive)
same,growth inhibition,[5]; at 11.0 µM,0% (inactive)
same,growth inhibition,[5]; at 33.0 µM,3% (inactive)
same,growth inhibition,[5]; [17],36% (inactive)
same,growth inhibition,[5]; at 50.0 µM,70.5% (active)
same,growth inhibition,[5]; at 100.0 µM,49% (inactive)
same,growth inhibition,[6]; at 1.2 µM,-23% (inactive)
same,growth inhibition,[6]; at 3.7 µM,-11% (inactive)
same,growth inhibition,[6]; at 11.0 µM,-17% (inactive)
same,growth inhibition,[6]; at 33.0 µM,-13% (inactive)
same,growth inhibition,[6]; at 100.0 µM,7% (inactive)
same,growth inhibition,[7]; [16],-21% (inactive)
same,growth inhibition,[7]; [17],59% (inactive)
same,growth inhibition,[7]; at 50.0 µM,16.1% (inactive)
same,growth inhibition,[8]; at 1.2 µM,4% (inactive)
same,growth inhibition,[8]; at 3.7 µM,-1% (inactive)
same,growth inhibition,[8]; at 11.0 µM,10% (inactive)
same,growth inhibition,[8]; at 33.0 µM,14% (inactive)
same,growth inhibition,[8]; at 100.0 µM,36% (inactive)
same,growth inhibition,[9]; [16],17% (inactive)
same,growth inhibition,[9]; [17],76% (active)
same,growth inhibition,[9]; at 50.0 µM,61.1% (inactive)
same,growth inhibition,[10]; at 1.2 µM,-23% (inactive)
same,growth inhibition,[10]; at 3.7 µM,-25% (inactive)
same,growth inhibition,[10]; [16],2% (inactive)
same,growth inhibition,[10]; at 11.0 µM,-39% (inactive)
same,growth inhibition,[10]; at 33.0 µM,-29% (inactive)
same,growth inhibition,[10]; [17],74% (active)
same,growth inhibition,[10]; at 50.0 µM,47.7% (inactive)
same,growth inhibition,[10]; at 100.0 µM,32% (inactive)
same,growth inhibition,[11]; at 1.2 µM,6% (inactive)
same,growth inhibition,[11]; at 3.7 µM,-2% (inactive)
same,growth inhibition,[11]; at 11.0 µM,1% (inactive)
same,growth inhibition,[11]; at 33.0 µM,23% (inactive)
same,growth inhibition,[11]; at 100.0 µM,56% (inactive)
same,growth inhibition,[12]; at 1.2 µM,-8% (inactive)
same,growth inhibition,[12]; at 3.7 µM,7% (inactive)
same,growth inhibition,[12]; at 11.0 µM,4% (inactive)
same,growth inhibition,[12]; at 33.0 µM,0% (inactive)
same,growth inhibition,[12]; at 100.0 µM,42% (inactive)
same,growth inhibition,[13]; [16],17% (inactive)
same,growth inhibition,[13]; [17],23% (inactive)
same,growth inhibition,[13]; at 50.0 µM,-22.9% (inactive)
same,growth inhibition,[14]; at 1.2 µM,3% (inactive)
same,growth inhibition,[14]; at 3.7 µM,2% (inactive)
same,growth inhibition,[14]; at 11.0 µM,6% (inactive)
same,growth inhibition,[14]; at 33.0 µM,22% (inactive)
same,growth inhibition,[14]; at 100.0 µM,65% (inactive)
O=P(NC1CCCCC1)(OCc1ccccc1)OCc1ccccc1,growth inhibition,[1]; at 1.2 µM,-1% (inactive)
same,growth inhibition,[1]; at 3.7 µM,4% (inactive)
same,growth inhibition,[1]; at 11.0 µM,16% (inactive)
same,growth inhibition,[1]; at 33.0 µM,26% (inactive)
same,growth inhibition,[1]; at 100.0 µM,26% (inactive)
same,growth inhibition,[2]; at 1.2 µM,2% (inactive)
same,growth inhibition,[2]; at 3.7 µM,4% (inactive)
same,growth inhibition,[2]; at 11.0 µM,10% (inactive)
same,growth inhibition,[2]; at 33.0 µM,9% (inactive)
same,growth inhibition,[2]; at 100.0 µM,7% (inactive)
same,growth inhibition,[3]; at 1.2 µM,-1% (inactive)
same,growth inhibition,[3]; at 3.7 µM,0% (inactive)
same,growth inhibition,[3]; at 11.0 µM,4% (inactive)
same,growth inhibition,[3]; at 33.0 µM,4% (inactive)
same,growth inhibition,[3]; at 100.0 µM,7% (inactive)
same,growth inhibition,[4]; at 1.2 µM,3% (inactive)
same,growth inhibition,[4]; at 3.7 µM,5% (inactive)
same,growth inhibition,[4]; [16],8% (inactive)
same,growth inhibition,[4]; at 11.0 µM,11% (inactive)
same,growth inhibition,[4]; at 33.0 µM,19% (inactive)
same,growth inhibition,[4]; [17],14% (inactive)
same,growth inhibition,[4]; at 50.0 µM,73.3% (active)
same,growth inhibition,[4]; at 100.0 µM,26% (inactive)
same,growth inhibition,[5]; at 1.2 µM,1% (inactive)
same,growth inhibition,[5]; at 3.7 µM,1% (inactive)
same,growth inhibition,[5]; [16],5% (inactive)
same,growth inhibition,[5]; at 11.0 µM,7% (inactive)
same,growth inhibition,[5]; at 33.0 µM,10% (inactive)
same,growth inhibition,[5]; [17],4% (inactive)
same,growth inhibition,[5]; at 50.0 µM,23.6% (inactive)
same,growth inhibition,[5]; at 100.0 µM,11% (inactive)
same,growth inhibition,[6]; at 1.2 µM,-1% (inactive)
same,growth inhibition,[6]; at 3.7 µM,-2% (inactive)
same,growth inhibition,[6]; at 11.0 µM,4% (inactive)
same,growth inhibition,[6]; at 33.0 µM,6% (inactive)
same,growth inhibition,[6]; at 100.0 µM,13% (inactive)
same,growth inhibition,[7]; [16],7% (inactive)
same,growth inhibition,[7]; [17],7% (inactive)
same,growth inhibition,[7]; at 50.0 µM,42.3% (inactive)
same,growth inhibition,[8]; at 1.2 µM,7% (inactive)
same,growth inhibition,[8]; at 3.7 µM,2% (inactive)
same,growth inhibition,[8]; at 11.0 µM,10% (inactive)
same,growth inhibition,[8]; at 33.0 µM,12% (inactive)
same,growth inhibition,[8]; at 100.0 µM,17% (inactive)
same,growth inhibition,[9]; [16],15% (inactive)
same,growth inhibition,[9]; [17],9% (inactive)
same,growth inhibition,[9]; at 50.0 µM,-12.7% (inactive)
same,growth inhibition,[10]; at 1.2 µM,0% (inactive)
same,growth inhibition,[10]; at 3.7 µM,4% (inactive)
same,growth inhibition,[10]; [16],3% (inactive)
same,growth inhibition,[10]; at 11.0 µM,3% (inactive)
same,growth inhibition,[10]; at 33.0 µM,5% (inactive)
same,growth inhibition,[10]; [17],2% (inactive)
same,growth inhibition,[10]; at 50.0 µM,7.8% (inactive)
same,growth inhibition,[10]; at 100.0 µM,2% (inactive)
same,growth inhibition,[15]; at 1.2 µM,1% (inactive)
same,growth inhibition,[15]; at 3.7 µM,2% (inactive)
same,growth inhibition,[15]; at 11.0 µM,2% (inactive)
same,growth inhibition,[15]; at 33.0 µM,4% (inactive)
same,growth inhibition,[15]; at 100.0 µM,8% (inactive)
same,growth inhibition,[11]; at 1.2 µM,-7% (inactive)
same,growth inhibition,[11]; at 3.7 µM,0% (inactive)
same,growth inhibition,[11]; at 11.0 µM,2% (inactive)
same,growth inhibition,[11]; at 33.0 µM,4% (inactive)
same,growth inhibition,[11]; at 100.0 µM,7% (inactive)
same,growth inhibition,[13]; [16],3% (inactive)
same,growth inhibition,[13]; [17],3% (inactive)
same,growth inhibition,[13]; at 50.0 µM,34.8% (inactive)
same,growth inhibition,[14]; at 1.2 µM,-1% (inactive)
same,growth inhibition,[14]; at 3.7 µM,3% (inactive)
same,growth inhibition,[14]; at 11.0 µM,13% (inactive)
same,growth inhibition,[14]; at 33.0 µM,26% (inactive)
same,growth inhibition,[14]; at 100.0 µM,28% (inactive)
